Reference: PubChem BioAssay AID1159580 (chemical genetic matrix, 2015)
About 2,000 (36%) of roughly 5,500 compounds were called active. Inconclusive results (about 18%) are left out. Cut-off read from the data, not from the text of the source: active = normalized growth mostly below about 0.91 (no sharp cut-off); inconclusive = no clear call, values can overlap the other calls; inactive = mostly above about 0.92. The list shows a part of the results.

Assay: chemical genetic growth profiling, strain panel (AID 1159580);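 note: tested at 20 µM; growth read once vehicle control cultures reached saturation at 30 °C; 1 = growth at the plate median or of vehicle wells; lower values mean less growth of the strain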
Conditions: growth OD

Measured: normalized growth

CCCCN1CCCCC1C(=O)Nc1c(C)cccc1C (configuration not stated)
inactive: S. cerevisiae deletion strains, locus YJR075W, strain HOC1, stronger effect = lower value 1 | S. cerevisiae deletion strains, locus YKL009W, strain mrt4, stronger effect = lower value 1.01 | S. cerevisiae deletion strains, locus YKL068W, stronger effect = lower value 0.991 | S. cerevisiae deletion strains, locus YKL085W, strain MDH1 (second series), stronger effect = lower value 1 | S. cerevisiae deletion strains, locus YKL085W, strain MDH1, stronger effect = lower value 1 | S. cerevisiae deletion strains, locus YKL160W, strain elf1, stronger effect = lower value 0.992 | S. cerevisiae deletion strains, locus YKL190W, strain CNB1, stronger effect = lower value 1.01 | S. cerevisiae deletion strains, locus YKR001C, strain vps1, stronger effect = lower value 1.01 | S. cerevisiae deletion strains, locus YKR026C, strain gcn3, stronger effect = lower value 0.997 | S. cerevisiae deletion strains, locus YKR091W, strain srl3, stronger effect = lower value 0.982 | S. cerevisiae deletion strains, locus YLL001W, strain dnm1, stronger effect = lower value 0.991 | S. cerevisiae deletion strains, locus YLL026W, stronger effect = lower value 0.998 | S. cerevisiae deletion strains, locus YLL041C, strain sdh2, stronger effect = lower value 0.991 | S. cerevisiae deletion strains, locus YLR027C, strain aat2, stronger effect = lower value 0.991 | S. cerevisiae deletion strains, locus YLR039C, strain RIC1, stronger effect = lower value 1.01 | S. cerevisiae deletion strains, locus YLR058C, strain SHM2, stronger effect = lower value 1.01 | S. cerevisiae deletion strains, locus YLR102C, strain apc9, stronger effect = lower value 0.994 | S. cerevisiae deletion strains, locus YLR113W, strain HOG1, stronger effect = lower value 0.991 | S. cerevisiae deletion strains, locus YLR221C, strain rsa3, stronger effect = lower value 0.996 | S. cerevisiae deletion strains, locus YLR258W, strain gsy2, stronger effect = lower value 0.992 | S. cerevisiae deletion strains, locus YLR262C, strain YPT6 (second series), stronger effect = lower value 0.998 | S. cerevisiae deletion strains, locus YLR262C, strain YPT6, stronger effect = lower value 1.06 | S. cerevisiae deletion strains, locus YLR268W, strain sec22, stronger effect = lower value 0.943 | S. cerevisiae deletion strains, locus YLR320W, strain mms22, stronger effect = lower value 1.01 | S. cerevisiae deletion strains, locus YLR330W, strain CHS5, stronger effect = lower value 1.01 | S. cerevisiae deletion strains, locus YLR342W, strain FKS1 (second series), stronger effect = lower value 1.03 | S. cerevisiae deletion strains, locus YLR342W, strain FKS1, stronger effect = lower value 0.973 | S. cerevisiae deletion strains, locus YLR357W, strain rsc2, stronger effect = lower value 0.982 | S. cerevisiae deletion strains, locus YLR370C, strain arc18, stronger effect = lower value 0.998 | S. cerevisiae deletion strains, locus YLR371W, strain rom2, stronger effect = lower value 0.99 | S. cerevisiae deletion strains, locus YLR384C, strain iki3, stronger effect = lower value 0.997 | S. cerevisiae deletion strains, locus YLR418C, strain cdc73, stronger effect = lower value 0.993 | S. cerevisiae deletion strains, locus YML016C, strain PPZ1, stronger effect = lower value 1.02 | S. cerevisiae deletion strains, locus YML032C, strain rad52, stronger effect = lower value 0.982 | S. cerevisiae deletion strains, locus YML120C, strain ndi1, stronger effect = lower value 0.973 | S. cerevisiae deletion strains, locus YML124C, strain tub3, stronger effect = lower value 0.993 | S. cerevisiae deletion strains, locus YMR058W, strain fet3, stronger effect = lower value 0.979 | S. cerevisiae deletion strains, locus YMR078C, strain ctf18, stronger effect = lower value 0.99 | S. cerevisiae deletion strains, locus YMR125W, strain sto1, stronger effect = lower value 0.982 | S. cerevisiae deletion strains, locus YMR129W, stronger effect = lower value 0.992 | S. cerevisiae deletion strains, locus YMR205C, strain PFK2, stronger effect = lower value 1.01 | S. cerevisiae deletion strains, locus YMR223W, strain ubp8, stronger effect = lower value 1.01 | S. cerevisiae deletion strains, locus YMR231W, strain pep5, stronger effect = lower value 0.996 | S. cerevisiae deletion strains, locus YMR263W, strain SAP30, stronger effect = lower value 1.01 | S. cerevisiae deletion strains, locus YMR307W, strain GAS1, stronger effect = lower value 1.05 | S. cerevisiae deletion strains, locus YNL067W, strain RPL9B, stronger effect = lower value 1.01 | S. cerevisiae deletion strains, locus YNL071W, strain lat1, stronger effect = lower value 0.984 | S. cerevisiae deletion strains, locus YNL128W, strain TEP1, stronger effect = lower value 1.02 | S. cerevisiae deletion strains, locus YNL153C, strain GIM3, stronger effect = lower value 1.01 | S. cerevisiae deletion strains, locus YNL183C, strain NPR1, stronger effect = lower value 0.948 | S. cerevisiae deletion strains, locus YNL209W, strain ssb2, stronger effect = lower value 0.976 | S. cerevisiae deletion strains, locus YNL233W, strain BNI4, stronger effect = lower value 1 | S. cerevisiae deletion strains, locus YNL248C, strain rpa49, stronger effect = lower value 0.959 | S. cerevisiae deletion strains, locus YNL250W, strain rad50, stronger effect = lower value 1 | S. cerevisiae deletion strains, locus YNL271C, strain bni1, stronger effect = lower value 0.985 | S. cerevisiae deletion strains, locus YNL298W, strain CLA4, stronger effect = lower value 1 | S. cerevisiae deletion strains, locus YNL307C, strain MCK1, stronger effect = lower value 0.993 | S. cerevisiae deletion strains, locus YNL322C, strain KRE1 (second series), stronger effect = lower value 0.986 | S. cerevisiae deletion strains, locus YNL322C, strain KRE1, stronger effect = lower value 1.01 | S. cerevisiae deletion strains, locus YNR049C, strain mso1, stronger effect = lower value 0.993 | S. cerevisiae deletion strains, locus YNR052C, strain pop2, stronger effect = lower value 0.99 | S. cerevisiae deletion strains, locus YOL006C, strain TOP1, stronger effect = lower value 1.02 | S. cerevisiae deletion strains, locus YOL012C, strain htz1 0.897 | S. cerevisiae deletion strains, locus YOL147C, strain pex11, stronger effect = lower value 0.987 | S. cerevisiae deletion strains, locus YOR001W, strain rrp6, stronger effect = lower value 0.991 | S. cerevisiae deletion strains, locus YOR061W, strain CKA2, stronger effect = lower value 1.02 | S. cerevisiae deletion strains, locus YOR069W, strain VPS5, stronger effect = lower value 1.01 | S. cerevisiae deletion strains, locus YOR070C, strain gyp1, stronger effect = lower value 0.996 | S. cerevisiae deletion strains, locus YOR080W, strain dia2, stronger effect = lower value 0.979 | S. cerevisiae deletion strains, locus YOR083W, strain WHI5, stronger effect = lower value 1 | S. cerevisiae deletion strains, locus YOR106W, strain vam3, stronger effect = lower value 0.969 | S. cerevisiae deletion strains, locus YOR136W, strain idh2, stronger effect = lower value 0.993 | S. cerevisiae deletion strains, locus YOR144C, strain elg1, stronger effect = lower value 0.993 | S. cerevisiae deletion strains, locus YOR184W, strain ser1, stronger effect = lower value 0.986 | S. cerevisiae deletion strains, locus YOR231W, strain MKK1, stronger effect = lower value 0.974 | S. cerevisiae deletion strains, locus YOR265W, strain rbl2, stronger effect = lower value 0.987 | S. cerevisiae deletion strains, locus YOR270C, strain vph1, stronger effect = lower value 0.985 | S. cerevisiae deletion strains, locus YOR290C, strain snf2, stronger effect = lower value 0.977 | S. cerevisiae deletion strains, locus YOR316C, strain cot1, stronger effect = lower value 0.989 | S. cerevisiae deletion strains, locus YPL051W, strain arl3, stronger effect = lower value 0.998 | S. cerevisiae deletion strains, locus YPL055C, strain LGE1, stronger effect = lower value 1.03 | S. cerevisiae deletion strains, locus YPL078C, strain atp4, stronger effect = lower value 0.978 | S. cerevisiae deletion strains, locus YPL106C, strain sse1, stronger effect = lower value 0.962 | S. cerevisiae deletion strains, locus YPL240C, strain hsp82, stronger effect = lower value 0.982 | S. cerevisiae deletion strains, locus YPL241C, strain CIN2, stronger effect = lower value 1.01 | S. cerevisiae deletion strains, locus YPL256C, strain CLN2, stronger effect = lower value 0.958 | S. cerevisiae deletion strains, locus YPR119W, strain clb2, stronger effect = lower value 0.987 | S. cerevisiae deletion strains, locus YPR141C, strain kar3, stronger effect = lower value 0.985 | S. cerevisiae deletion strains, locus YPR163C, strain tif3, stronger effect = lower value 0.992 | S. cerevisiae deletion strains, locus YPR167C, strain met16, stronger effect = lower value 0.991 | S. cerevisiae deletion strains, strain wtn01, stronger effect = lower value 0.98 | S. cerevisiae strains, strain wild type, stronger effect = lower value 1.02
